The full ranking holds about 25,000 sequences; the median of “ln(normalized median fluorescence intensity)” is about 9.3, and the highest 2% start at about 10. The sample as a whole holds a higher share of the highest values than the screen did.
System: PF3D7_0420300 AP2 domain 1 (GST-tagged)
Assay: gcPBM binding intensity (ln(normalized median fluorescence intensity)); higher = stronger DNA binding
Summary of the method: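 The binding buffer was 1× PBS containing 1% milk, 0.2 mg/ml BSA, 0.5% salmon testes DNA and 0.03% Triton X-100. In it, GST-tagged P. falciparum DNA-binding domains expressed in E. coli were applied for 1 h to an Agilent 4 × 180k array of primer-extended double-stranded 36-bp intergenic genomic probes plus negative controls. Binding intensity, read with Alexa488 anti-GST antibody and a 488 nm scan, is the highest Masliner-normalised natural-log median intensity across replicate spots of either probe orientation.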

Sequence | gcPBM binding intensity (ln)
CACAAACACCCAAACACACACACACCGACATACATA [CACACA_site4410] | 10
ATAAATTCATTATATTGTACAAACAAATGAAAAAAA [XGTACX_site8304] | 9.09
AAAAAAATTGGGAAAAGTACTTGCAGCTAGCTAAAA [XGTACX_site5178] | 9.18
GAGTAAAAATTAAAATGTACATATTATATATATTTA [XGTACX_site1319] | 9.09
ATAAAAAAAGGACACACACACATATATATATATATA [CACACA_site5662] | 9.93
TTAATACATTAAATATGTACTTATATATCTCAACTA [XGTACX_site3997] | 9.11
CATACACGCGGACACACACACACACGCATATATAAC [CACACA_site6427] | 10.4
AAAATTATTTAGTAAGTGCAAAAAAAAAAAAAAAAA | 8.78
AAAACACAATTTATTACACACATATATTATATATTA [CACACA_site1420] | 9.49
TGAAAAAAGAAAAATACACACATATAACATAATATA [CACACA_site7126] | 9.83
ATATATATATATATATATATAATAAAAGATCATTTA [XGTACX_negctrl_site371] | 9.09
TATATACGCAAACACACACACACATACACCCACATA [CACACA_site1724] | 10.2
ATTTTTGTAAATACATGTACATATATATGCATATCC [XGTACX_site6353] | 9.49
TATAAATATACAAACACACATACAAACATATATATA [CACACA_site1120] | 9.91
AAAGAAGGGGGGGGAAAAAAAAATAAAAGAGGAAAA [XGTACX_negctrl_site92] | 9.59
AAAAAAAAAAAACACACACACAAAAAAAAATATATA [CACACA_site1105] | 10.1
CATACACCCATACATACACACATACATATATATATA [CACACA_site8591] | 9.7
AATGTACCCACACCCACACACAAACAAATATATATA [CACACA_site2751] | 9.85
AAGGATCACCCACAAACACACATATATATATATATA [CACACA_site559] | 9.76
AATTTAAAAGAAAAAGAAAAATAATAAACAGAAGCA [XGTACX_negctrl_site503] | 9.68
TTAGGCAAGGCGGGGGGTACGTTTTTATATAATTAT [XGTACX_site8029] | 10.6
TTTTTTTATAAAAATGAACACACACCGATATATATA [CACACA_site9161] | 9.63
CACAGATAAATTAACACACACACACCCATATATATA [CACACA_site3960] | 10.1
AAGCATACATCAAGCACACACACACCCACACCCACA [CACACA_site372] | 10.1

Sequence | gcPBM binding intensity (ln)
TATACATACACATACACACATACACCCATACACATA [CACACA_site1746] | 9.93
ATGGATTATACGTGCACACATATATACCAATAAATA [CACACA_site4524] | 9.43
AAAAAAAAAAAAAAAAGGGGGGGAGGGATTGAAAAA [CACACA_negctrl_site193] | 10
CAAAAAAAGTTATACACACACACACGGATATAAATA [CACACA_site6619] | 10.1
CATAAATACAGATATACACACATATATATATATATA [CACACA_site4528] | 9.45
TATAATCATATTAAGGGTACATATGTGTAAATATTT [XGTACX_site6018] | 9.23
TTCGGAAAAATTAAAGCACACAAAAAAAAATAAAAA [CACACA_site8296] | 9.45
AATTAACAAAAACACACACACACACCCACAAAAAAA [CACACA_site517] | 10.1
TAGAATAATCTATAAACACACAAACCCAACAAAAGA [CACACA_site6132] | 9.86
AATATTAAAATATAAACACACAAAATTCAATTATAT [CACACA_site5971] | 9.61
CATATAAAAAATATGGTGCAGTTTTTTTTTTTTTTT | 9.1
TATAAATAAATATACACACACACATATAAATATGTA [CACACA_site6504] | 10.1
TTTTTATTTTTTTACAGTACATAAAATAAATAAATA [XGTACX_site6596] | 8.84
CTATTTCAGAAACACACACACACAAACAAACATATA [CACACA_site978] | 9.93
CACGCATACAGACACACACACACACCCATATATATA [CACACA_site636] | 10.2
TATATACACAGACACACACACACATACACGCACATA [CACACA_site6909] | 10.3
ATAATATGAAAACACACACACACACTAGAAAAAAAA [CACACA_site5153] | 10.3
ATTATATAATTGTCTTCACACACACCGATATATATA [CACACA_site8883] | 9.93
AAAAATTTGGCATACACACACACACGCACACGCACA [CACACA_site6422] | 10.2
TAGTATAATATGAACACACACACACCCACAAAAAAA [CACACA_site2009] | 10
TACACGCATAAACACACACACACACCCATATATATA [CACACA_site8114] | 10.4
TACATACACAGACACACACACATATAAATATAAATA [CACACA_site7641] | 9.95
TAAAATATAATAAAATGTACACGCATGCAATAGAAT [XGTACX_site7434] | 9.65
